The nature of test [1]: ATG_GLI_CIS: Attagene CIS-FACTORIAL HepG2 Assay for human Zinc Finger Protein GLI1 (AID 2282945). The settings on record: HepG2, Attagene cis-factorial reporter mRNA, GLI element; actives raise or lower the signal. In short, it runs like this:
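Bidirectional curve fits relative to DMSO, using reporter mRNA levels from RT-PCR plus capillary electrophoresis. Cells were HepG2 transiently carrying cis-regulated reporter constructs, harvested 24 h after dosing.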

The target of test [2] is Bile acid receptor (Homo sapiens) (UniProt Q96RI1). Kind of test: ATG_IR1_CIS: Attagene CIS-FACTORIAL HepG2 Assay for human Nuclear Receptor Subfamily 1 Group H Member 4 (NR1H4), IR1 submotif (AID 2282946). The settings on record: IR1 reporter transcription, actives raise or lower the signal. The method, boiled down: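 HepG2 cells transiently transfected with multiplexed cis-element reporter units read endogenous transcription factor activity. After 24 h compound exposure, reporter mRNA was quantified by RT-PCR, fluorescent labelling, HpaI digestion and capillary electrophoresis; bidirectional fitting versus DMSO baseline.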

A short description of test [3]: ATG_GRE_CIS: Attagene CIS-FACTORIAL HepG2 Assay for human Glucocorticoid Response Elements (GRE) (AID 2282947). The settings on record: HepG2 GRE cis-reporter, Attagene multiplex mRNA; actives raise or lower the signal. The method, boiled down:
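Multiplexed cis-reporter mRNA induction, HepG2, 24 h post-dose. RT-PCR, FAM-labelled, HpaI-digested amplicons by CE. Bidirectional fit vs DMSO.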

Test [4] can be described thus: ATG_ISRE_CIS: Attagene CIS-FACTORIAL HepG2 Assay for human Interferon Regulatory Factor 1 (IRF1) binding to an Interferon-Stimulated Response Element (ISRE) (AID 2282948). The settings on record: HepG2 ISRE cis-reporter (Attagene), mRNA transcription readout; actives raise or lower the signal. In short, it runs like this: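 Endogenous transcription factor activity read as reporter transcript abundance via RT-PCR and capillary electrophoresis. HepG2 cells transiently transfected, 24 h chemical exposure. Gain or loss fitted against DMSO baseline.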

A short description of test [5]: ATG_M_32_CIS: Attagene CIS-FACTORIAL HepG2 Assay for M32 Transcription Factor (Internal Marker) (AID 2282949).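 Further: background control marker of the multiplexed CIS panel rather than a real target.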 The settings on record: HepG2 Attagene cis-factorial M32 reporter, mRNA; actives raise or lower the signal. In short, it runs like this: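 Using DMSO as baseline, bidirectional curve fits were applied to reporter mRNA signals. These came from transiently transfected HepG2 cells exposed for 24 h, with RNA analysed by RT-PCR, FAM primer extension, HpaI digestion and CE.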

Test [6] is described as follows: ATG_M_06_CIS: Attagene CIS-FACTORIAL HepG2 Assay for M06 Transcription Factor (Internal Marker) (AID 2282950). The settings on record: HepG2 Attagene CIS-FACTORIAL M06 internal marker reporter; actives raise or lower the signal. The method, boiled down: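 One of many multiplexed endpoints: HepG2 reporter mRNA after 24 h dosing, detected by RT-PCR and capillary electrophoresis fluorescence; gain or loss of signal analysed against DMSO.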

Test [7] has as its target Hypoxia-inducible factor 1-alpha (Homo sapiens) (UniProt Q16665). The experiment in a line: ATG_HIF1a_CIS: Attagene CIS-FACTORIAL HepG2 Assay for human Hypoxia Inducible Factor 1 (HIF1A) (AID 2282951). The settings on record: HepG2 Attagene cis-factorial HIF1a reporter transcription; actives raise or lower the signal. The method, boiled down: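 After 24 h chemical exposure of reporter-transfected HepG2 cells, reporter cDNA was PCR-amplified, labelled by 6-FAM primer extension (2 min 95 C, 20 s 68 C, 10 min 72 C), HpaI-cut (2 h, 37 C) and analysed by CE.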

The target in test [8] is Hepatocyte nuclear factor 6 (Homo sapiens) (UniProt Q9UBC0). Kind of test: ATG_HNF6_CIS: Attagene CIS-FACTORIAL HepG2 Assay for human Hepatocyte Nuclear Factor 6 (HNF6) (AID 2282952). The settings on record: HepG2 Attagene cis-factorial HNF6 reporter transcription; actives raise or lower the signal. In short, it runs like this: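 Using cis-element reporters in HepG2 liver cells, the assay tracks endogenous factor-driven transcription 24 h post-dosing. Signal comes from 6-FAM-labelled, HpaI-digested RT-PCR fragments, with gain or loss scored against DMSO.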

Test [9] concerns the target Heat shock factor protein 1 (Homo sapiens) (UniProt Q00613). Kind of test: ATG_HSE_CIS: Attagene CIS-FACTORIAL HepG2 Assay for human Heat Shock Transcription Factor 1 (HSE) (AID 2282953). The settings on record: HepG2 HSE cis-reporter, Attagene RNA transcription; actives raise or lower the signal. The method, boiled down:
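Using HepG2 with transfected cis-driven reporter constructs, compound effects on endogenous factor activity are scored as reporter mRNA change at 24 h. Detection: RT-PCR, HpaI digestion, capillary electrophoresis; bidirectional fitting to DMSO.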

Test [10] is described as follows: ATG_MRE_CIS: Attagene CIS-FACTORIAL HepG2 Assay for human Metal Responsive Element (MRE) (AID 2282954). The settings on record: HepG2 MRE cis-reporter transcription, Attagene multiplex; actives raise or lower the signal. In short, it runs like this: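 Multiplexed cis-reporter assay in human HepG2 liver cells, 24 h incubation with test chemical. Reporter transcripts measured by RT-PCR and capillary electrophoresis; values from bidirectional curve fitting versus DMSO.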

The nature of test [11]: ATG_PBREM_CIS: Attagene CIS-FACTORIAL HepG2 Assay for human Phenobarbital-responsive Enhancer Module (PBREM) (AID 2282955). The settings on record: HepG2 PBREM cis-reporter, Attagene multiplexed transcription; actives raise or lower the signal. In short, it runs like this:
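Measures endogenous factor action on a phenobarbital-responsive enhancer module. HepG2 transiently carrying cis reporters, 24 h treatment, mRNA read-out by RT-PCR plus capillary electrophoresis.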

Test [12] concerns the target Paired box protein Pax-6 (Homo sapiens) (UniProt P26367). Kind of test: ATG_Pax6_CIS: Attagene CIS-FACTORIAL HepG2 Assay for human Paired Box 6 (PAX6) (AID 2282956). The settings on record: HepG2 CIS-FACTORIAL PAX6 reporter transcription, RNA readout; actives raise or lower the signal. The method, boiled down: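 Read-out is reporter transcript level, measured by RT-PCR with fluorescent primer extension and capillary electrophoresis after 24 h dosing of transfected HepG2 cells. Activity in either direction fitted relative to DMSO control.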

Test [13] in a line: ATG_PXRE_CIS: Attagene CIS-FACTORIAL HepG2 Assay for human Pregnane X Receptor Element (PXRE) (AID 2282957). The settings on record: HepG2 Attagene CIS-FACTORIAL PXRE reporter, mRNA; actives raise or lower the signal. The method, boiled down: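 Using HepG2 transfected with multiple reporter transcription units, endogenous factor-driven transcription was scored as reporter mRNA after 24 h exposure.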

Test [14] can be described thus: ATG_PPRE_CIS: Attagene CIS-FACTORIAL HepG2 Assay for human Peroxisome Proliferator-activated Response Element (PPRE) (AID 2282958). The settings on record: HepG2 PPRE cis-element reporter, Attagene transcription factor profiling; actives raise or lower the signal. In short, it runs like this:
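PPRE activity in HepG2: transient cis-reporter transfection, 24 h compound incubation, reporter mRNA by RT-PCR and CE fluorescence; gain/loss fitted against DMSO.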

A short description of test [15]: ATG_RORE_CIS: Attagene CIS-FACTORIAL HepG2 Assay for human RAR-related Orphan Receptor Element (RORE) (AID 2282959). The settings on record: HepG2 Attagene cis-factorial RORE reporter, mRNA; actives raise or lower the signal. The method, boiled down: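 A 24-hour exposure of transfected HepG2 hepatoma cells precedes RNA isolation and reporter RT-PCR. Labeled products are digested with HpaI and resolved by capillary electrophoresis, with gain or loss of signal scored relative to DMSO.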

Test [16] can be described thus: ATG_Sox_CIS: Attagene CIS-FACTORIAL HepG2 Assay for human SRY-box transcription factor (SOX) (AID 2282960). The settings on record: HepG2 Attagene cis-factorial SOX reporter, mRNA; actives raise or lower the signal. In short, it runs like this:
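HepG2, cis reporter units, 24 h exposure. Reporter mRNA: RT-PCR → FAM labelling → HpaI → CE fluorescence. Bidirectional fit vs DMSO.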

The target of test [17] is Transcription factor Sp1 (Homo sapiens) (UniProt P08047). Kind of test: ATG_Sp1_CIS: Attagene CIS-FACTORIAL HepG2 Assay for human Specificity Protein 1 (Sp1) (AID 2282961). The settings on record: HepG2 Sp1 cis-reporter transcription, actives raise or lower the signal. The method, boiled down:
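Liver-derived HepG2 cells, cis-element reporter library, 24 h treatment; RNA isolated, cDNA amplified with reporter-specific primers, FAM-labeled fragments sized on capillary analyzer. DMSO baseline, bidirectional curve fit.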

Test [18] can be described thus: ATG_SREBP_CIS: Attagene CIS-FACTORIAL HepG2 Assay for human Sterol Regulatory Element Binding (SREBP) (AID 2282962). The settings on record: HepG2 Attagene cis-factorial SREBP reporter, mRNA; actives raise or lower the signal. The method, boiled down:
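Endogenous SREBP activity read as cis-element-driven reporter transcript in transiently transfected HepG2, 24 h post-dosing; quantified via RT-PCR plus capillary electrophoresis of fluorescent fragments. Gain or loss of signal fitted relative to DMSO baseline.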

In test [19] the target is Signal transducer and activator of transcription 3 (Homo sapiens) (UniProt P40763). Kind of test: ATG_STAT3_CIS: Attagene CIS-FACTORIAL HepG2 Assay for human Signal Transducer and Activator of Transcription 3 (STAT3) (AID 2282963). The settings on record: HepG2, Attagene cis-factorial STAT3 reporter transcription; actives raise or lower the signal. In short, it runs like this:
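Cis-factorial format: endogenous transcription factors in HepG2 drive transfected reporter units. After 24 h treatment, reporter RNA was reverse-transcribed, amplified, FAM-labelled and HpaI-digested before CE analysis; activity scored in both directions against DMSO.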

Test [20] in a line: ATG_TA_CIS: Attagene CIS-FACTORIAL HepG2 Assay for human TA Basal Promoter (AID 2282964). The settings on record: HepG2 Attagene CIS-factorial TA basal promoter reporter; actives raise or lower the signal. The method, boiled down: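 Transient MRTU transfection of HepG2 preceded 24 h compound exposure. Reporter mRNA levels were then read by RT-PCR with capillary electrophoresis, and this background-control endpoint was fitted bidirectionally to DMSO.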

“And” between values parts separate entries of the source, which are not always exact repeats. Identical values can stand only once. The source holds several records for some structures; these can differ, active in one and inactive in another. The source made the active and inactive calls. How the source made its calls: active means hit-call score of the fitted dose curve at least 0.9, where 1 is the maximum; inactive means score below 0.9.

Broadly, the AC50 is the concentration at which the activity in the assay is half-maximal.

Paired box protein Pax-6 (Homo sapiens), sequence (P26367 whole entry, looked up): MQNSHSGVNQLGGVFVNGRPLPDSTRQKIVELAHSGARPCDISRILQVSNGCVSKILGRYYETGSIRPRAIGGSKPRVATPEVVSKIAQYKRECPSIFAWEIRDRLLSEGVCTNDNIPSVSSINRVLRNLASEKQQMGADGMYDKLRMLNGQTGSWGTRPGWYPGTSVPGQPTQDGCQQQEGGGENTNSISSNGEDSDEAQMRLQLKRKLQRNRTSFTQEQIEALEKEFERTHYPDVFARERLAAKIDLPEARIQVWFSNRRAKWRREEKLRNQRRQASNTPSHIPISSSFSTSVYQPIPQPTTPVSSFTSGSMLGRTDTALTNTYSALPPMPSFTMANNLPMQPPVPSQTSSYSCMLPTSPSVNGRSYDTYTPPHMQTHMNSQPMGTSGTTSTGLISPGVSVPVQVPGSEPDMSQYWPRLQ
Hepatocyte nuclear factor 6 (Homo sapiens), sequence (Q9UBC0 whole entry, looked up, the tested form may be a part): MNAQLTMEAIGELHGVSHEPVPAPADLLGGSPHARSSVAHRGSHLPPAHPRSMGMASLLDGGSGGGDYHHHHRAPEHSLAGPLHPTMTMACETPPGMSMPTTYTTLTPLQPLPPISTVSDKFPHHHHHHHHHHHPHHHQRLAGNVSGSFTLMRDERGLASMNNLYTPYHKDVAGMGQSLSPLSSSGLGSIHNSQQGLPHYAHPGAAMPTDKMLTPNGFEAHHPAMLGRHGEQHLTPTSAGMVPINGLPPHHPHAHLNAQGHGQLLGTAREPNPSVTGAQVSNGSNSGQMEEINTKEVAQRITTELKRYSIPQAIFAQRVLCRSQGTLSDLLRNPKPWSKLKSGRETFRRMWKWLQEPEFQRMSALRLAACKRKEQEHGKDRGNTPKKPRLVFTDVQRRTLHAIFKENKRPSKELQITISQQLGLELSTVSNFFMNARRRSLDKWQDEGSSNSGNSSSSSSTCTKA
Bile acid receptor (Homo sapiens), sequence (Q96RI1 whole entry, looked up): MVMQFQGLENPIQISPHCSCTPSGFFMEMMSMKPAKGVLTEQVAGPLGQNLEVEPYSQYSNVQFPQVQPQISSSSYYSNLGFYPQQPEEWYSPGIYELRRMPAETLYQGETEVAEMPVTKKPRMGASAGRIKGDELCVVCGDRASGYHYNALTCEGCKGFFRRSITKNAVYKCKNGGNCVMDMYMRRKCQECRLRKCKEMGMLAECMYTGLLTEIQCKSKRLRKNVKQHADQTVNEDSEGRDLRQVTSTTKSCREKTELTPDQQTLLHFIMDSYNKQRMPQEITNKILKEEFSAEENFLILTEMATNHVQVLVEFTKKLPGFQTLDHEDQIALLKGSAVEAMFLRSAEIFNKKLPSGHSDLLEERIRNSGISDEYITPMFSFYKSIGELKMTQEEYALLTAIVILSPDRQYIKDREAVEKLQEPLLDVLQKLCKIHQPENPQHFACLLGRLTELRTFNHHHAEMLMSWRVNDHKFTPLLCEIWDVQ
Transcription factor Sp1 (Homo sapiens), sequence (P08047 whole entry, looked up, the tested form may be a part): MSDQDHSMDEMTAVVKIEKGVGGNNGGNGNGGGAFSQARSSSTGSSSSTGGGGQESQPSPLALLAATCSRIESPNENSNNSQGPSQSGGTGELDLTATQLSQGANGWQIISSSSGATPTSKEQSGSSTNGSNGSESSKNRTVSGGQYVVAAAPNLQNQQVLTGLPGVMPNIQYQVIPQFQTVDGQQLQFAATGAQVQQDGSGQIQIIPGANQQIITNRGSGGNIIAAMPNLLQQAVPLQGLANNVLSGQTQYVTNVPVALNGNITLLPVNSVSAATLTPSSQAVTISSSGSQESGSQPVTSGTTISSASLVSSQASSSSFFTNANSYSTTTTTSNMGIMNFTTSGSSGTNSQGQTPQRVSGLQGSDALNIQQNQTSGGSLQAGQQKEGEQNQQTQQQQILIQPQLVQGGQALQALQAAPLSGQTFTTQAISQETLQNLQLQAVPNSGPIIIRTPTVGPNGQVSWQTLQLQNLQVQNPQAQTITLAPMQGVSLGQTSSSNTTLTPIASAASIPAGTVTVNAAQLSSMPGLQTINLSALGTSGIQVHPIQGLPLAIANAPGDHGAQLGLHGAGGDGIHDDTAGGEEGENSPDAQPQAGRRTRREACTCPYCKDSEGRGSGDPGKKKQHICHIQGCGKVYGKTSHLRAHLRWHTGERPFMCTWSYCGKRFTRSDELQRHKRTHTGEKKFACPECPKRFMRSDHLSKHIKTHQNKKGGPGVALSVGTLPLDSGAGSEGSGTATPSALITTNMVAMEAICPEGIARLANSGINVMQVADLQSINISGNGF
Signal transducer and activator of transcription 3 (Homo sapiens), sequence (P40763 whole entry, looked up): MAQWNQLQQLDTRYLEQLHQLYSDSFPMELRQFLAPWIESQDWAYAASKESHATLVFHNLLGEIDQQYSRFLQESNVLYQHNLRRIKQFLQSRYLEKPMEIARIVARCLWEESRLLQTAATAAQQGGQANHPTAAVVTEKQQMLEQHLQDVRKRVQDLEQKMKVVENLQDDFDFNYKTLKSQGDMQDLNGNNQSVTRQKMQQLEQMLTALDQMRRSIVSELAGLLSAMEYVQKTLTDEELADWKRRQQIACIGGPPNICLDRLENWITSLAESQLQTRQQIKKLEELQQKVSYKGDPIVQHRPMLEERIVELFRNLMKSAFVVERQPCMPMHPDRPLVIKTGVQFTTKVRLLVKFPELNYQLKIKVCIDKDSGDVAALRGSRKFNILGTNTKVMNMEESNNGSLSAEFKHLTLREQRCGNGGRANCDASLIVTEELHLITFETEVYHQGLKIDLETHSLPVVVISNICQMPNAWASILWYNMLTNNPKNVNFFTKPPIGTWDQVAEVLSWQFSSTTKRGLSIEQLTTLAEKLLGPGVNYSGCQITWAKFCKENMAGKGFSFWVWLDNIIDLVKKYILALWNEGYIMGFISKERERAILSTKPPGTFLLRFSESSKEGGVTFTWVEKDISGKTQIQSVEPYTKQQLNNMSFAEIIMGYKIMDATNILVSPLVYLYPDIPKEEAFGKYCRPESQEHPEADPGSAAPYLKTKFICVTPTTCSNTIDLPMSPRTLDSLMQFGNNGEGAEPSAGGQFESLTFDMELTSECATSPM
Hypoxia-inducible factor 1-alpha (Homo sapiens), sequence (Q16665 whole entry, looked up): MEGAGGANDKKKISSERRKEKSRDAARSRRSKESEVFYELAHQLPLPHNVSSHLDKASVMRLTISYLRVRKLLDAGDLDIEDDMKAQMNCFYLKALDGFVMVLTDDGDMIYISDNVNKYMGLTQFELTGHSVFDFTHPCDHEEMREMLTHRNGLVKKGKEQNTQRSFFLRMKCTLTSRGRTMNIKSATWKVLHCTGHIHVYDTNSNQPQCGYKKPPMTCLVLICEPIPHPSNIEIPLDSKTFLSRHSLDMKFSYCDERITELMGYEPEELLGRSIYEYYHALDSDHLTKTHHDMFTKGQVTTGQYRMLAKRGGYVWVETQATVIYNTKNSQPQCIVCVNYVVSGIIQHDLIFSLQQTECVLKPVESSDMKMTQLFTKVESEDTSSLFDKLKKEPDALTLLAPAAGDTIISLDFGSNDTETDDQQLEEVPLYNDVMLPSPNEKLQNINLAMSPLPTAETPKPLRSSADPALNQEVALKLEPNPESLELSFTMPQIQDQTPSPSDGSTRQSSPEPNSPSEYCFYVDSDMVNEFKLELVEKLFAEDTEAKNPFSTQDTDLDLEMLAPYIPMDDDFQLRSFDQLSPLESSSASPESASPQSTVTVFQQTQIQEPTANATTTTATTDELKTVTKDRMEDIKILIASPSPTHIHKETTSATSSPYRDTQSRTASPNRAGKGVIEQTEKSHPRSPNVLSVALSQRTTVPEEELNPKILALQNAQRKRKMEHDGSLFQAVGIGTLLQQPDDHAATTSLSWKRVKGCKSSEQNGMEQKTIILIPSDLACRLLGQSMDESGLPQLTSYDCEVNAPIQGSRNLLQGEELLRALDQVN
Heat shock factor protein 1 (Homo sapiens), sequence (Q00613 whole entry, looked up): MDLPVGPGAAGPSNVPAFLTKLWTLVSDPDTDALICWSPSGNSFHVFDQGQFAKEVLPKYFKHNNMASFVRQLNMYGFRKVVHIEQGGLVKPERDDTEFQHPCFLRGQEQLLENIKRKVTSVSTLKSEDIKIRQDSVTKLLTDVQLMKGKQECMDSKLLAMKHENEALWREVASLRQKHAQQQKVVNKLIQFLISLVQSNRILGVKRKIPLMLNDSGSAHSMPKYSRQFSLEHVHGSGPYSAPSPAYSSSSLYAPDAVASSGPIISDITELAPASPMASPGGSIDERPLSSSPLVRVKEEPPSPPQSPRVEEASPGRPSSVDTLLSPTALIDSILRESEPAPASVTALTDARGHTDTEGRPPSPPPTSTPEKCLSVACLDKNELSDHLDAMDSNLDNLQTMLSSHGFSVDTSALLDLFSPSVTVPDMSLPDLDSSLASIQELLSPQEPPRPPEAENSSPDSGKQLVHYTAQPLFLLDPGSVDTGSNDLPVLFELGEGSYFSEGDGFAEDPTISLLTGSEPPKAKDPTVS

Turning to `c1ccc2c(c1)ccc1ccccc12`, the outcome in test [1], in [2], in test [3], in test [4], in [5] and in test [6] was inactive. Besides, the outcome in test [8], in [9], in [10], in test [11], in test [12] and in test [14] was inactive. The call in test [15], in [16], in test [17], in [18], in test [19] and in test [20] was inactive. In addition, the AC50 in test [7] is 26.9 µM (active); in test [13], 58.4 µM (active).
With `CC#C[C@]1(O)CC[C@H]2[C@@H]3CCC4=CC(=O)CCC4=C3[C@@H](c3ccc(N(C)C)cc3)C[C@@]21C`, the concentration at half-maximal activity (AC50) in test [1] is 100 µM (active) and 134 µM (active); in [2], 8.96 µM (active) and 9.17 µM (active) and 10.6 µM (active); in [3], 26.7 µM (active); in [7] it was 8.4 µM (active) [middle of 4 runs]; in test [10] it was 21.3 µM (active) [middle of 4 runs]; in test [11], 11.5 µM (active) and 4.77 µM (active) and 13 µM (active). Further, the concentration at half-maximal activity (AC50) in test [12] is 11.6 µM (active) [middle of 4 runs]; in [13], 1.03 µM (active) [middle of 4 runs]; in test [15] it was 6.68 µM (active) [middle of 4 runs]; in [17], 122 µM (active) and 27.5 µM (active); in test [18], 23.9 µM (active) and 91.2 µM (active) and 31.7 µM (active); in test [20], 9.11 µM (active) and 8.72 µM (active) and 27.2 µM (active). Moreover, the outcome in test [1], in [2], in test [3], in test [5], in [8] and in test [11] was inactive. In addition, the compound was classed as inactive in test [16], in test [17], in test [18], in test [19] and in test [20].
For `CC(O)CO` (configuration not stated), the result in [1], in test [2], in [3], in test [4], in test [5] and in test [6] was inactive. The outcome in test [7], in test [8], in [9], in test [10], in test [12] and in test [13] was inactive. The outcome in [14], in test [15], in test [16], in [17], in test [18] and in [19] was inactive. In addition, in test [20], the result was inactive.

(Values after PubChem BioAssay (EPA / NIEHS).)
